# Assay outcomes (PubChem)
# TTR transcr act – increases transthyretin transcription | SH-SY5Y TTR promoter Gaussia luciferase, luminescence; 100% = recombinant luciferase protein wells | activation, % at 16.7 µM | actives 1.3% (n = 92,000) | AID 1117267;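 active means activation above the mean of all tested compounds plus 3 SD, cut at about 9.5% in these data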;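 further: cells exposed to compounds for one day before reading; 0% = median of all test compound wells on the plate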
# HuH7 TTR inh – counter-screen for TTR activators: TTR transcription inhibitors in HuH7 cells | shares compounds with TTR transcr act | HuH7 TTR promoter-Gaussia luciferase reporter, luminescence | inhibition, % at 16.7 µM | actives 4% (n = 1,100) | AID 1117279;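 active means average inhibition above the solvent-only control wells' mean plus 3 SD, cut at about 15% in these data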;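 further: 0% = cells with DMSO only and 100% = cells with inhibitor control FD; inhibitors lower well luminescence so higher value means more inhibition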
# TTR act confirm – confirmation of human transthyretin transcription activators; shares compounds with TTR transcr act; 1,100 tested, under 10 active; activation, % at 16.7 µM; SHSY5Y TTR promoter Gaussia luciferase, luminescence; 100% = purified Lucia enzyme wells, no cells; AID 1117280;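 active means mean activation above a set limit taken from the earlier primary screen, cut at about 11% in these data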;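 further: 0% = DMSO-treated cells and 100% = recombinant Lucia luciferase without cells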
# Active calls of the source: *. The entries come from a sample that favours hits as a whole.
SMILES,TTR transcr act,others
O=C(NNC(=S)NC1CC2C=CC1C2)c1ccncc1 (stereo not given),0.9,
O=C(CC1OC(=O)c2ccccc21)Nc1cc(Cl)ccc1N1CCCC1 (stereo not given),-0.8,
O=C(CC(=O)c1ccccc1)Nc1cc([N+](=O)[O-])ccc1Cl,2.7,
S=c1[nH]nc(COc2ccccc2)n1/N=C/C=C/c1ccco1,3.2,
CCCOC(=O)NC(CC)COC(=O)Nc1cc(C)ccc1C (stereo not given),-2.0,
CNC(=O)c1sc(=S)n(-c2ccc(OC)cc2)c1N,0.2,
CC(C)=CCC/C(C)=C/C[C@]12C[C@H](C(=O)O)N(C(=O)OC(C)(C)C)[C@@H]1N(C(=O)OC(C)(C)C)c1ccccc12,-2.4,
Cc1ccccc1-c1cc2c(c3c1ccn3C)C1CCC2C1 (stereo not given),10.3*,HuH7 TTR inh=-5.7;TTR act confirm=0.8
CCN(C(=O)CSc1nnc(-c2ccc(F)cc2)c2ccccc12)C1CCS(=O)(=O)C1 (stereo not given),-1.1,
C=CCC1c2cccc(C(=O)O)c2C(=O)N1c1ccc(F)cc1 (stereo not given),11.7*,HuH7 TTR inh=7.7;TTR act confirm=0.3
O=C(COC(=O)c1ccccn1)Nc1cccc(Cl)c1Cl,1.5,
COc1ccccc1C(=O)n1ccc2ccc(-c3ccc4ccn(Cc5ccc(C#N)cc5)c4c3)cc21,2.6,
CCOC(=O)c1sc(N)nc1-c1ccccc1,0.5,
Cc1cccc(NC(=S)N2CCN(c3ccccn3)CC2)c1,4.5,
COc1ccc(OC)c(C2C(C(=O)O)c3ccccc3C(=O)N2C)c1 (stereo not given),-1.9,
N#Cc1ccc(C(=O)NCC(c2ccco2)N2CCCCC2)cc1 (stereo not given),-1.9,
O=C(Nc1ccc(F)cc1)Nc1c(-c2ccccc2)nc2ncccn12,-0.6,
CCOC(=O)[C@H]1[C@H]2COc3ccccc3[C@@H]2N2C(=O)c3ccc(Cl)cc3NC(=O)[C@@]12C,-0.5,
CCCn1c(=O)c(C#N)cn(C2CC2)c1=O,4.3,
Cc1cccc2cc(C(c3nnnn3C(C)(C)C)N(Cc3ccco3)CC3CCCO3)c(=O)[nH]c12 (stereo not given),-2.2,
CCCc1cc(=O)c2ccc(OCC(C)=O)cc2o1,0.2,
COc1ccccc1Nc1nn2c(=O)c3ccc(C(=O)N4CCCC(C)C4)cc3nc2s1 (stereo not given),-1.8,
COc1ccccc1NC(=O)CSc1nc(=O)n2cc(C)ccc2n1,11.7*,HuH7 TTR inh=-14.8;TTR act confirm=2.0
CCOC(=O)c1c(-c2ccc(F)cc2)csc1NC(=O)CCN1CCOCC1,2.2,
O=C(NCc1csc2ccccc12)Nc1cc(Cl)cc(Cl)c1,1.4,
SMILES,TTR transcr act,others
O=C(NCc1nnc2c3ccccc3c(-c3ccccc3)nn12)c1ccccc1Cl,13.8*,HuH7 TTR inh=-6.5;TTR act confirm=0.3
O=C(Nc1ccc(N2C(=O)CC(c3ccccc3)C2=O)c(Cl)c1)c1ccccn1 (stereo not given),37.5*,HuH7 TTR inh=-4.4;TTR act confirm=0.7
COC(=O)C[C@@H]1CC[C@H]2[C@H](COc3ccc(NC(=O)c4cccc(C(F)(F)F)c4)cc3C(=O)N2C)O1,1.6,
Cc1ccc(Cl)c(NC(=O)CSc2cccc[n+]2[O-])c1Cl,14.3*,HuH7 TTR inh=-9.4;TTR act confirm=-0.1
CCOC(=O)c1c(NC(=O)C(C)N2CCN(C(=O)c3ccco3)CC2)sc2c1CCCC2 (stereo not given),-1.9,
O=C(Nc1ccc([N+](=O)[O-])cn1)C1CC2CCC1C2 (stereo not given),1.0,
Cc1ccc(F)cc1NC(=O)c1cccc2nccnc12,-2.0,
O=C(c1ccc2c(c1)OCO2)N1CCN(c2ccccc2)CC1,5.7,
C/C(Cn1nnc2ccccc21)=N\NC(=O)c1cccc(Br)c1,-0.8,
CCC(=O)Nc1ccc(NC(=O)CSc2nnc(-c3ccco3)n2C)cc1,2.2,
O=C(NC1CCCC1)c1ccc(CS(=O)Cc2ccccc2Cl)o1 (stereo not given),2.1,
COc1cc(/C=C(/C#N)C(=O)NC(C)c2ccccc2)cc(OC)c1O (stereo not given),0.3,
Cc1cc(C)cc(-c2c(C(=O)c3ccc(Br)cc3)[nH]c(N)c2C(=O)NCc2ccc(Cl)cc2)c1,-0.9,
COc1ccc(CN2CN3CCc4ccccc4C3CS2(=O)=O)cc1 (stereo not given),-1.6,
COc1ccc2[nH]c3c(c2c1)CCN[C@]31C(=O)N(Cc2ccccc2)c2ccccc21,1.1,
CCn1c(C(O)c2cc(OC)c(OC)c(OC)c2)nc2ccccc21 (stereo not given),2.7,
CC1(C)CC(=O)C2=C(C1)N=C1SCCC(=O)N1C2c1ccccc1 (stereo not given),-1.3,
Cc1ccc(-c2n[nH]c(=S)n2/N=C/c2sccc2C)cc1,1.3,
Cc1cn([C@H]2C[C@H](O)[C@@H](CNCc3ccc(N4CCN(C)CC4)cc3F)O2)c(=O)[nH]c1=O,3.4,
O=C(c1[nH]c(C(F)(F)F)nc1-c1ccccc1)N1CCN(c2cccc(C(F)(F)F)n2)CC1,-1.7,
C=CCC[C@@H](Cc1ccc(F)cc1)C(=O)OC[C@@H]1CCCN1C(=O)[C@@H](CC=C)CC(=O)N[C@@H](CO)Cc1ccccc1,-2.9,
O=C(c1ccco1)N1CCN(C(=O)C2CC2)CC1,-1.4,
CCC(Sc1nc(N)c(NC(=O)c2ccc(Br)o2)c(=O)[nH]1)C(=O)O (stereo not given),12.4*,HuH7 TTR inh=-9.7;TTR act confirm=0.1
O=C1CCC[C@H]2Cc3nc4cc5c(cc4cc3C[C@]23CCCN13)OCO5,2.8,
CCOC(=O)[C@@H]1[C@H]2COc3ccc(Br)cc3[C@@H]2N2C(=O)N(c3ccc(Cl)cc3)C(=O)[C@@]12C,-0.1,
SMILES,TTR transcr act,others
C[C@@H]1CN([C@H](C)CO)C(=O)CCCn2nncc2CO[C@@H]1CN(C)C(=O)NC1CCCCC1,0.1,
COc1ccc(Oc2c(-c3cccs3)cnn(-c3ccc(C)cc3)c2=O)cc1,-0.2,
CCOC(=O)[C@]12CCCC=C1N(Cc1ccc(OC)cc1)C(=O)[C@@H]2CC(=O)NCc1ccc(OC)c(OC)c1,-0.8,
O=C(COc1ccccc1)Nc1ccc(-c2nnc(-c3ccco3)o2)cc1,19.1*,HuH7 TTR inh=-1.4;TTR act confirm=-0.7
COC(=O)C[C@H]1CC[C@@H]2[C@H](COc3ccc(NC(=O)c4cnccn4)cc3C(=O)N2C)O1,0.1,
COc1ccc(C(=O)NCc2cccnc2)cc1OC,1.2,
CCCc1cc(=O)oc2cc(OCC(=O)NCCN3CCOCC3)c(Cl)cc12,-1.9,
COc1ccc(C2C(C(=O)O)c3ccccc3C(=O)N2C)cc1Br (stereo not given),11.3*,HuH7 TTR inh=-5.4;TTR act confirm=0.4
O=[N+]([O-])c1cccn2cc(-c3ccc(Br)cc3)nc12,10.9*,HuH7 TTR inh=5.8;TTR act confirm=-0.7
CCCOc1ccc(N2C(=O)CC(NCC(=O)OCC)C2=O)cc1 (stereo not given),10.0*,HuH7 TTR inh=-12.7;TTR act confirm=-0.3
CCN(C(=S)Nc1ccc(C(C)=O)cc1)C1CCCCC1,32.2*,HuH7 TTR inh=-4.2;TTR act confirm=-0.3
CCN(CC)C(=S)SC1CCCCN(C(=O)c2ccc(F)cc2)C1=O (stereo not given),-3.0,
Cn1cccc1/C=N/n1c(-c2ccc(Cl)cc2)n[nH]c1=S,-4.5,
Cc1ccc(CN(Cc2cc3cccc(C)c3[nH]c2=O)C(=S)NCCCN(C)C)cc1,-0.1,
O=C(C[C@H]1C(=O)N(Cc2ccccc2)C[C@@H]1Cc1ccccc1)Nc1ccc(Br)cc1,-0.7,
Clc1cccc(CNc2ccn3nc(-c4cccc(OCc5ccccc5)c4)cc3n2)c1,0.9,
Cc1cccc(C)c1OCC(=O)Nc1ccncc1,-0.6,
COc1cc2c(c(NC(C)=O)c1)N(C(C)=O)CCC2,-1.5,
CCCCN(C)C(=O)c1c[nH]c2ccc(S(=O)(=O)N3CCOCC3)cc2c1=O,10.9*,HuH7 TTR inh=-7.5;TTR act confirm=0.7
Clc1cccc(-c2nc3ccc(Br)cn3c2Cc2ccccc2)c1,-1.2,
COc1cc(CCN(C(=O)c2cc3ccccc3[nH]2)C(C)c2nc3ccccc3[nH]2)cc(OC)c1 (stereo not given),12.9*,HuH7 TTR inh=-21.9;TTR act confirm=-0.4
